Results published in ChEMBL document CHEMBL3988442, “University of Dundee, Small-Polar-MMV Screening Library” (2021).
In all, about 48,000 compounds went through this assay and about 13,000 (27%) showed an effect of 50% or more. Some of the results follow.

test system: Wolbachia pipientis; assay: Anti-Wolbachia Cell-Based Screen; assay type: functional; set-up: scale not given: in the data most compounds retested in dose-response had high values; settings: 5 µM

SMILES	Percent Effect
Cc1cccc(C2CCCN2C(=O)CCS(C)(=O)=O)c1C (configuration not stated)	-5.02%
Cc1ccc(CN2C[C@H]3C[C@H](C(=O)NCc4cccnc4)[C@@H](C2)O3)o1	-11.22%
Cl.Oc1cc(C2CCNCC2)nc(-c2ccsc2)n1	186.4%
O=C(C1CCOCC1)N(CCc1ccccc1)C1CCOC1 (configuration not stated)	-13.84%
Cc1cc(C)nc(NC2CCOC3(CCCC3)C2)n1 (configuration not stated)	-13.03%
CCNS(=O)(=O)c1ccc(C)c(C(=O)N(CCC#N)Cc2ccco2)c1	-4.86%
CCN(CC)CC[C@H]1CN(C(=O)c2ccc(F)cc2)CC[C@H]1CC(=O)O	0.9693%
CN(C)CC1CCCCN1C(=O)c1ccc(N2CCOCC2)cc1 (configuration not stated)	108.2%
O=C(NCCC(=O)N1CCCc2ccccc21)c1cc(F)cc(F)c1	126.9%
Cc1cc(CN(C)c2nc(-c3ccco3)nc3c2CCN(C)CC3)on1	70.19%
CC(NC(=O)COc1nc(C(C)(C)C)no1)c1ccco1 (configuration not stated)	8.75%
NS(=O)(=O)CCNC(=O)C1(c2ccc(Br)cc2)CC1	-1.628%
CC(C)c1nc(C2CCCN2CCN2CCCCC2)no1 (configuration not stated)	99.79%
O=c1[nH]nc2c(S(=O)(=O)N3CCOCC3)cccn12	153.4%
C[C@@H](CO)Nc1cc(-c2cn[nH]c2)ncn1	112.5%
CCO[C@@H]1C[C@H]2CN(S(=O)(=O)c3cccs3)CCN2C1.O=C(O)C(F)(F)F	-4.424%
CCC(CNC(=O)C1CC1)(OC)c1ccccc1 (configuration not stated)	-6.712%
CC(C)(O)CCc1cccc(C(=O)NCCC2CCOC2)c1 (configuration not stated)	-27.94%
Cc1cnn(CC2CCCN2C(=O)c2ccc3cc[nH]c3c2)c1 (configuration not stated)	7.467%
COc1cc(NC(=O)NC2CC2)ccc1N1CCOC1=O	-6.648%
N#Cc1cccc(NC2CC(=O)N(C3Cc4ccccc4C3)C2)n1 (configuration not stated)	5.834%
Cc1cccc(CC(=O)NS(=O)(=O)c2ccc(F)c(F)c2)c1	-13.3%
Cc1oncc1C(=O)N1CC[C@H]2[C@@H]1CCC(=O)N2c1cccnc1.O=C(O)C(F)(F)F	-37.57%
O=C(NCCNc1cnccn1)N1CCN(c2nccs2)CC1	115.8%
COCC(C)NC(=O)c1cc(Br)c2c(c1)OCCO2 (configuration not stated)	-1.818%

SMILES	Percent Effect
Cc1noc(OCc2csc(C)n2)n1	2.505%
CC(=O)c1cc(CC(=O)NCc2ccc(F)cc2)cs1	-15.8%
c1cnc2c(CN3CCCCC3c3ccncn3)cnn2c1 (configuration not stated)	72.9%
CCOCc1nc2c(c(N3CC=CC3)n1)CCN(C1CCOCC1)CC2	-25.57%
COCCN1C(=O)CO[C@H]2CN(CCCc3ccccc3)C[C@H]21	-4.545%
Cc1ccc(CCCC(=O)N2CC(=O)Nc3cccnc32)s1	-7.748%
CC(C)Cc1nc(NC(=O)c2cc(-c3cccnc3)n[nH]2)n[nH]1	127.5%
Cn1nc(CNC(=O)CC#N)c2c1CN(CC1CC1)CC2.O=C(O)C(F)(F)F	-7.895%
Cc1nc(CCN)cc(N2CCCN(C(=O)c3ccco3)CC2)n1	-5.504%
COc1ccc(Oc2ccc(CNC(=O)C3CCS(=O)(=O)C3)cn2)cc1 (configuration not stated)	-6.307%
Oc1nnc(-c2cccs2)c2sc(N3CCCCC3)nc12	11%
Cc1cc2ncc(CN(C)C)c(C3CCN(C)CC3)n2n1	76.44%
CC(=O)N1CCC(n2nccc2-c2cnc(N)nc2)CC1	106.3%
Cl.Cl.OC(CN1CCN(Cc2cc(F)ccc2F)CC1)C1CC1 (configuration not stated)	-0.1352%
CCOCCCNC(=O)c1cc(C(C)C)nc(N2CCCCCC2)n1	4.863%
CCOC(=O)[C@]12CCCN(Cc3nccs3)C[C@H]1CN(C(C)=O)C2.O=C(O)C(F)(F)F	10.79%
CO[C@H]1CN(S(=O)(=O)c2cn(C)cn2)[C@@H]2CCCO[C@H]12	-0.7123%
COCCn1cc(NC(=O)NC(C)CCc2ccccc2)ccc1=O (configuration not stated)	-2.537%
CCN(CC1CCOC1)C(=O)c1cc(F)ccc1N1CCN(C)CC1 (configuration not stated)	87.35%
Cc1ccc(N2CC[C@H](OCC3CC3)[C@@H]2Cc2cccnc2)nn1.O=C(O)C(F)(F)F	91.78%
Cc1cnn(CC2CCCN2CCc2nc3ccccc3c(=O)[nH]2)c1 (configuration not stated)	-0.3603%
O=c1cc(CN2CCCC2)nc2n1CCCN(Cc1ccsc1)C2	8.942%
COCC(=O)N1CCN(CC2CC2)c2ncccc2C1	17.09%
COCCCC1CCCCN1C(=O)c1ccc(SCCO)cc1 (configuration not stated)	-1.649%
O=C(NCCC1=CCCCC1)C1CCCN(c2ccc3nncn3n2)C1 (configuration not stated)	4.301%

SMILES	Percent Effect
CNC(=O)CCOC(=O)c1cccc(-n2cccn2)c1	-2.822%
COC(=O)c1ccc(OCC(=O)N(C)Cc2ccsc2)c(OC)c1	0.9882%
Cc1nc(CN2CCCn3cnc(COCC4CC4)c3C2)cs1.O=C(O)C(F)(F)F	-1.787%
CC(=O)N1CCC2(CC1)CN(C(C)=O)CC21CCNC1=O (configuration not stated)	-37.65%
O=C(O)C(F)(F)F.c1ncn(Cc2cn3c(n2)CN(CC2CCCCC2)CC3)n1	-9.983%
Cc1cccc(CN2CCC(c3nnsc3S(C)(=O)=O)CC2)n1	122.9%
Cc1ccc(C)c(-n2cc(CN3CC[C@@H](O)C3)c(-c3ccccc3)n2)c1	7.715%
CC1CCCN(C(=O)c2nnn(-c3ccc(C(F)(F)F)cc3)n2)C1 (configuration not stated)	-23.6%
Cc1cc(N2CCCC2Cn2nc(C)cc2C)n2ncnc2n1 (configuration not stated)	10.49%
Cc1cc(C)c2c(c1)C1(CC(=O)Nc3c1cnn3C(C)C)C(=O)N2 (configuration not stated)	-4.592%
Cc1cc(C(F)(F)F)c2c(C3CCN(S(=O)(=O)N(C)C)CC3)noc2n1	-7.595%
CN1CCOC(CNCc2coc(-c3cccc(F)c3)n2)C1 (configuration not stated)	69.38%
Cl.NC(=O)COc1ccc(CNCc2ccc(F)c(F)c2)cc1	-10.35%
NS(=O)(=O)N1CCc2ccc(NC(=O)Cc3ccccc3F)cc21	-18.89%
COc1ccnc(N2CCc3ccc(OC(F)F)cc3C2)n1	18.95%
COc1ccc(C)cc1C(C)NC(=O)NCCCn1cncn1 (configuration not stated)	6.959%
CC(C)C(=O)NCCC(=O)N1CCN(c2ccccn2)CC1	125.4%
Cc1nc(NC(=O)OC(C)(C)C)sc1C(N)=O	1.161%
O=C(O)C(F)(F)F.O=C1[C@@H]2CCN(Cc3ccoc3)C[C@@H]2OCCN1Cc1cccc(F)c1	7.665%
Cc1csc(CNC(=O)NCC(O)c2ccc(F)c(F)c2)n1 (configuration not stated)	-9.167%
COCCC(=O)N1CCCC1c1csc(Nc2ccccn2)n1 (configuration not stated)	105.2%
COCCN1CCCC(c2nccnc2Nc2nc(C)cs2)C1 (configuration not stated)	86.28%
CCOCCN1CCN(CC(=O)N2CCC2)CC1CC (configuration not stated)	109.6%
CCc1nc(CN(C)C2CCN(CCn3cccn3)C2)no1 (configuration not stated)	113.6%
Cc1cc(O)cc(=O)n1CCCC(=O)Nc1n[nH]c2ccccc12	106.8%

SMILES	Percent Effect
C[C@@H]1CN(C(=O)C2(Cn3cccn3)CC2)C[C@@]1(O)C1CCC1	109.7%
COC(=O)c1ccc(C(=O)NS(=O)(=O)c2cncc(Br)c2)cc1	-17.99%
CCN1CCC2(CN(C(=O)N(C)C)CC23CCNCC3)C1=O.O=C(O)C(F)(F)F (configuration not stated)	-16.29%
O=C(C1CCCc2[nH]ncc21)N1CCCCCC1 (configuration not stated)	7.18%
Cc1ccnc(OC[C@]23COC[C@H]2CN(C(=O)c2ncccn2)C3)n1	94.44%
Cc1ccc(C(=O)N2CC(C(N)=O)O[C@H](C)C2)c(F)c1 (some centres not stated)	-9.152%
Cc1c[nH]c(CN(C)C(=O)C2CC(=O)N(Cc3ccncc3)C2)n1 (configuration not stated)	-14.3%
O=c1c2cccc(C(F)(F)F)c2ncn1C1CCNC1 (configuration not stated)	-5.057%
CC(=O)N1CCCC(Cc2nccn2C)C1 (configuration not stated)	104.6%
c1cn2c(n1)CNCC(COCC1CC1)C2 (configuration not stated)	-6.113%
Cc1cc(N2CCOC(C(F)(F)F)C2)nc(-c2ccccc2O)n1 (configuration not stated)	0.367%
Cn1cc(CN2CCCC3(CCN(c4nncs4)C3)C2)cn1.O=C(O)C(F)(F)F (configuration not stated)	-2.653%
c1c[nH]c(CN2CCCC(Cc3ccc(NC4CCCC4)nn3)C2)n1 (configuration not stated)	81.53%
Cc1cccc(N2CCOCC3(C2)CN(c2cnn(C)c2)C(=O)CO3)n1.O=C(O)C(F)(F)F (configuration not stated)	85%
O=C(Cn1ccc2ccc(Cl)cc21)/N=c1\[nH]nc(C2CCCO2)s1 (configuration not stated)	134.6%
Cn1nc(COc2cncnc2)c2c1CCN(Cc1ccco1)C2.O=C(O)C(F)(F)F	2.599%
CC1(C)OCC(CNC(=O)c2cnn(-c3cc(Cl)ccc3Cl)c2N)O1 (configuration not stated)	-0.3036%
O=C1O[C@@H]2CN(Cc3ccccc3F)C[C@@H]2N1CCCN1CCOCC1	2.415%
CCc1noc(CN(C)C(=O)C(C)(C)Oc2cccc(Cl)c2)n1	11.07%
Cn1ncnc1-c1ccnc(NCc2ccccn2)n1	-1.94%
CC(C)n1cnnc1CN(C)C(=O)C1CCCN(CC(N)=O)C1 (configuration not stated)	92.86%
Cc1noc(-c2ccc(N3CCC(C(=O)N4CCCC4)CC3)nc2)n1	-5.391%
